# Biological target: Mitogen-activated protein kinase 10 (Homo sapiens) (UniProt P53779)
# Settings: at 10 µM
# Sequence of Mitogen-activated protein kinase 10 (Homo sapiens) (P53779 whole entry): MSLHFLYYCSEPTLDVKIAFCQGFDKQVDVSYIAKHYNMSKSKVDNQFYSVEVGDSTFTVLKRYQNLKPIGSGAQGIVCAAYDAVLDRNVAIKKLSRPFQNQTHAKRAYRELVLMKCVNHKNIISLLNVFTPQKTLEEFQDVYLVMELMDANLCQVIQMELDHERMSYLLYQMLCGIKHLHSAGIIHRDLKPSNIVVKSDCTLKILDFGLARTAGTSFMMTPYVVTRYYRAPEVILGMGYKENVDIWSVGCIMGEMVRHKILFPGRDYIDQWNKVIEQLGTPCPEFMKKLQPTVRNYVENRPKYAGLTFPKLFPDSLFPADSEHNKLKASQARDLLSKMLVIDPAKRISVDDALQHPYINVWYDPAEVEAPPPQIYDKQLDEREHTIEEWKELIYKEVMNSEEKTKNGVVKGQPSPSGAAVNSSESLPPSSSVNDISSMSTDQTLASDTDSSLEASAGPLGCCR
row,SMILES,residual activity [%]
1,CN([C@@H](Cc1ccc(OS(=O)(=O)c2cccc3cnccc23)cc1)C(=O)N1CCN(c2ccccc2)CC1)S(=O)(=O)c1cccc2cnccc12,75
2,N#C/C(=C\c1ccc(O)c(O)c1)C(=O)NCc1ccccc1,72
3,COc1ccc(Cl)cc1NC(=O)Nc1cc(C)nc2ccccc12,78
4,O=C(Nc1ccc(Cl)cc1)c1ccccc1NCc1ccncc1,123
5,O=C1C(Cl)=C(N2C(=O)CCC2=O)C(=O)c2ccccc21,94
6,O=C1Cc2c([nH]c3ccc([N+](=O)[O-])cc23)-c2ccccc2N1,66
7,N#Cc1c(NC(=O)c2cccc3ccccc23)sc2c1CCCC2,0
8,CC(C)[C@H](CO)Nc1nc(Nc2cc(N)cc(Cl)c2)c2ncn(C(C)C)c2n1,67
9,Nc1n[nH]c2nc3ccccc3nc12,66
10,CSc1nc(-c2ccc(F)cc2)c(-c2ccnc(NC(C)c3ccccc3)c2)[nH]1 (configuration not stated),-3
11,O=c1c(-c2ccc(F)cc2)c(-c2ccncc2)[nH]n1-c1ccc(Cl)cc1,-2
12,O=C(c1ccccc1)c1ccc(N2CCOCC2)cc1O,53
13,O=C1Nc2ccccc2/C1=C\c1c(Cl)[nH]c2ccccc12,47
14,Nc1nccc(-c2c(-c3ccc(F)cc3)ncn2C2CCNCC2)n1,22
15,CC(C)N(CCC(=O)c1ccc2ccccc2c1)Cc1ccccc1,84
16,O=C1NC(=O)C(c2c[nH]c3ccccc23)=C1c1c[nH]c2ccccc12,-3
17,O=C1NC(=O)C(c2cn(CCCn3ccnc3)c3ccccc23)=C1Nc1ccccc1,68
18,Fc1ccc(-c2nc3n(c2-c2ccncc2)CCS3)cc1,7
19,COc1ccc(CNC(=O)Nc2ncc([N+](=O)[O-])s2)cc1,57

# Biological target: Vascular endothelial growth factor receptor 2 (Homo sapiens) (UniProt P35968)
# Settings: at 1 µM
# Sequence of Vascular endothelial growth factor receptor 2 (Homo sapiens) (P35968 whole entry): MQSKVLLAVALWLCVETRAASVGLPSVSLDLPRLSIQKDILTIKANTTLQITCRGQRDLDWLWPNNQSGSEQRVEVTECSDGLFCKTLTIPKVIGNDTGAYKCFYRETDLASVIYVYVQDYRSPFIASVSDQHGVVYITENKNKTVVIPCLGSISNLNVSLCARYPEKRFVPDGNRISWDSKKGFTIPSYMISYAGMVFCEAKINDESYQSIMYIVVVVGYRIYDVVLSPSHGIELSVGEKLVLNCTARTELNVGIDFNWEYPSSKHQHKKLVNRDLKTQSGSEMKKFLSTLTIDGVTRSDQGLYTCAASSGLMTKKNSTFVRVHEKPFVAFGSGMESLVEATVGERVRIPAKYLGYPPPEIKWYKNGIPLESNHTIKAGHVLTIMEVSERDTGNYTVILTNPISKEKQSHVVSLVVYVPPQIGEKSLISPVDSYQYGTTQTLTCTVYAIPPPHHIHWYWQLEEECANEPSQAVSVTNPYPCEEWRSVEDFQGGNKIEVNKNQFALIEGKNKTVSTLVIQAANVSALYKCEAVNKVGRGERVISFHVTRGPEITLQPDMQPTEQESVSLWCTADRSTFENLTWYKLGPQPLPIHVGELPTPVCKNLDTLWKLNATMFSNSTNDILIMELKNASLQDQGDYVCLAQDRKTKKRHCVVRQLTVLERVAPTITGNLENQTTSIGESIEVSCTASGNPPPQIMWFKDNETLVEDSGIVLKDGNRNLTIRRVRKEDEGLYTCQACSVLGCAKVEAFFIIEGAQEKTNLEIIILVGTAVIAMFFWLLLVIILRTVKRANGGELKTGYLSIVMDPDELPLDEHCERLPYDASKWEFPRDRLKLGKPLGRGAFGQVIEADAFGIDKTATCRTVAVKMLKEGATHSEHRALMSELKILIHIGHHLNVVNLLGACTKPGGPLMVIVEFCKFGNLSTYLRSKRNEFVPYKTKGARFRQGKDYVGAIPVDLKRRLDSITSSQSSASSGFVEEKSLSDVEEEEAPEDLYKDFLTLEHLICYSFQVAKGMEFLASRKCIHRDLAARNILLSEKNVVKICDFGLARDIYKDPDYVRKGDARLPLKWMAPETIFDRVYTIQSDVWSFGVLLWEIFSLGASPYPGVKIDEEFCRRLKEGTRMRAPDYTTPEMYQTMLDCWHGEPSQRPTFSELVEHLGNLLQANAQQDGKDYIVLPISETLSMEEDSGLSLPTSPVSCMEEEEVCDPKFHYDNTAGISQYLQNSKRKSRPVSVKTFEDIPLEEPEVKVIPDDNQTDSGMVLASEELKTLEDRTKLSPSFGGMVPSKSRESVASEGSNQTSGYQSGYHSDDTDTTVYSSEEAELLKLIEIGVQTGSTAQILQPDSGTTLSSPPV
row,SMILES,residual activity [%]
1,NC(=O)c1cccc(-c2cc(Nc3ccc(OC(F)(F)F)cc3)ncn2)c1,100
2,CCOC(=O)c1c(C)[nH]c(/C=C2\C(=O)Nc3ccccc32)c1C,16
3,O=C(Nc1ccc(Cl)cc1)c1ccccc1NCc1ccncc1,3
4,O=C1Cc2c([nH]c3ccc([N+](=O)[O-])cc23)-c2ccccc2N1,52
5,COc1ccc(-c2cnc3c(-c4ccsc4)cnn3c2)cc1,88
6,Cc1cc(C)c(/C=C2\C(=O)Nc3ccccc32)[nH]1,4
7,O=c1c(-c2ccc(F)cc2)c(-c2ccncc2)[nH]n1-c1ccc(Cl)cc1,102
8,O=C(c1ccccc1)c1ccc(N2CCOCC2)cc1O,99
9,O=C1NC(=O)C(c2c[nH]c3ccccc23)=C1c1c[nH]c2ccccc12,16
10,O=C1Cc2c([nH]c3ccc(Br)cc23)-c2ccccc2N1,74
11,O=C1NC(=O)C(c2cn(CCCn3ccnc3)c3ccccc23)=C1Nc1ccccc1,73

# Biological target: Vascular endothelial growth factor receptor 2 (Homo sapiens) (UniProt P35968)
# Settings: at 10 µM
row,SMILES,residual activity [%]
1,N#C/C(=C\c1ccc(O)c(O)c1)C(=O)NCc1ccccc1,87
2,NC(=O)c1cccc(-c2cc(Nc3ccc(OC(F)(F)F)cc3)ncn2)c1,89
3,CCOC(=O)c1c(C)[nH]c(/C=C2\C(=O)Nc3ccccc32)c1C,28
4,O=C(Nc1ccc(Cl)cc1)c1ccccc1NCc1ccncc1,4
5,O=C1Cc2c([nH]c3ccc([N+](=O)[O-])cc23)-c2ccccc2N1,42
6,N#Cc1c(NC(=O)c2cccc3ccccc23)sc2c1CCCC2,96
7,COc1ccc(-c2cnc3c(-c4ccsc4)cnn3c2)cc1,68
8,CSc1nc(-c2ccc(F)cc2)c(-c2ccnc(NC(C)c3ccccc3)c2)[nH]1 (configuration not stated),87
9,Cc1cc(C)c(/C=C2\C(=O)Nc3ccccc32)[nH]1,2
10,O=c1c(-c2ccc(F)cc2)c(-c2ccncc2)[nH]n1-c1ccc(Cl)cc1,54
11,O=C(c1ccccc1)c1ccc(N2CCOCC2)cc1O,96
12,O=C1Nc2ccccc2/C1=C\c1c(Cl)[nH]c2ccccc12,30
13,CC(C)N(CCC(=O)c1ccc2ccccc2c1)Cc1ccccc1,85
14,O=S(=O)(NCCNC/C=C/c1ccc(Br)cc1)c1cccc2cnccc12,62
15,O=C1NC(=O)C(c2c[nH]c3ccccc23)=C1c1c[nH]c2ccccc12,2
16,O=C1Cc2c([nH]c3ccc(Br)cc23)-c2ccccc2N1,31
17,O=C1NC(=O)C(c2cn(CCCn3ccnc3)c3ccccc23)=C1Nc1ccccc1,22

# Biological target: LIM domain kinase 1 (Homo sapiens) (UniProt P53667)
# Settings: at 1 µM
# Sequence of LIM domain kinase 1 (Homo sapiens) (P53667 whole entry, looked up, the tested form may be a part): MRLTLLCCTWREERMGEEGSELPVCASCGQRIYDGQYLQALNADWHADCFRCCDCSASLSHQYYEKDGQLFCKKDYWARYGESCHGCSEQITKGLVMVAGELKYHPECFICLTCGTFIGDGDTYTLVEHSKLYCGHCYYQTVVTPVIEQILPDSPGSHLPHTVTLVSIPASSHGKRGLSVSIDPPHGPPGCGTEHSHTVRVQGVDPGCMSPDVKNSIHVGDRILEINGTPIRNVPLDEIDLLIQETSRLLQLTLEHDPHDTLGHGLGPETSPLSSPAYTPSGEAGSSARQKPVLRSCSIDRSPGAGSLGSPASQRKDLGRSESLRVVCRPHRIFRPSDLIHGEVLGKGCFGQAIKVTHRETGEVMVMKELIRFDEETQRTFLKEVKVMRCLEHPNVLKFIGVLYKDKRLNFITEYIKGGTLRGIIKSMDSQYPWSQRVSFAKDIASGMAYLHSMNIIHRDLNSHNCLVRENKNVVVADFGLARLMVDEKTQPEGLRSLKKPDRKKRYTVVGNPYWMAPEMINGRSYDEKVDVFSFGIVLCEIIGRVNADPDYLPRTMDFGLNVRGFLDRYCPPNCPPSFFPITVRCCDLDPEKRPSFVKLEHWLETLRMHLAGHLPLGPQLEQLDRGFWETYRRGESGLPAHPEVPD
row,SMILES,residual activity [%]
1,CN([C@@H](Cc1ccc(OS(=O)(=O)c2cccc3cnccc23)cc1)C(=O)N1CCN(c2ccccc2)CC1)S(=O)(=O)c1cccc2cnccc12,99
2,O=C(Nc1nc2ccccc2n1CCN1CCOCC1)c1cccc([N+](=O)[O-])c1,105
3,O=C1C(Cl)=C(N2C(=O)CCC2=O)C(=O)c2ccccc21,88
4,N#Cc1c(NC(=O)c2cccc3ccccc23)sc2c1CCCC2,92
5,Nc1n[nH]c2nc3ccccc3nc12,89
6,Nc1nccc(-c2c(-c3ccc(F)cc3)ncn2C2CCNCC2)n1,64
7,O=S(=O)(NCCNC/C=C/c1ccc(Br)cc1)c1cccc2cnccc12,79
8,COc1cc2nccc(Oc3ccc(NC(=O)Nc4cc(C)on4)c(Cl)c3)c2cc1OC,67
9,O=C1Cc2c([nH]c3ccc(Br)cc23)-c2ccccc2N1,89
10,O=c1cc(N2CCOCC2)oc2c(-c3ccccc3)cccc12,101
